Shown are actives, neighbours in structure and some others; about 2.3% of the full set was active somewhere.
GLD-1 RNA inh – GLD-1-TGE RNA interaction inhibition (C. elegans); Q17339; purified GLD-1 + fluorescein TGE RNA, fluorescence polarization; inhibition, % at 5.96 µM; hit rate 0.44% among 320,000;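 active = percent inhibition above a per-plate cutoff, the plate mean of test compounds plus 3 SD, cut at about 30% in these data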;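 also: 0% = DMSO wells with GLD-1 and probe and 100% = wells lacking GLD-1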
Mcl1-Bid inh – disrupts binding of human Mcl-1 to Bid peptide | Q07820 | TR-FRET Mcl-1/Bid-Dy647 peptide binding, 1536-well | inhibition, % at 21.7 µM | hit rate 0.97% among 220,000 | AID 1021;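 active = compounds that cut the binding signal by more than half at the single screening dose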;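 also: His-tagged Mcl-1 with europium anti-His antibody binding Bid BH3 peptide; 0% = Mcl-1 plus peptide wells and 100% = peptide-only wells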
Target sequence (Q07820 whole entry, looked up): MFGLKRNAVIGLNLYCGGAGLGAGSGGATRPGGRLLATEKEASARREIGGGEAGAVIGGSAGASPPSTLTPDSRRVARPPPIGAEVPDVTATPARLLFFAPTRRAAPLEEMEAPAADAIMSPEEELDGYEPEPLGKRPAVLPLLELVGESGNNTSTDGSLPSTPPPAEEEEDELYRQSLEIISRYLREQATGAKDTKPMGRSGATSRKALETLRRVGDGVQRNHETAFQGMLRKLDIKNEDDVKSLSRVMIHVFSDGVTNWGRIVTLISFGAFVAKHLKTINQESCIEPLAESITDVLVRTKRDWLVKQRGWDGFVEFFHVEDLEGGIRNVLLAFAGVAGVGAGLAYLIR
Bim-Mcl-1 – human Bim-Mcl-1 interaction inhibition. hit rate 0.1% among 190,000. inhibition, % at 10 µM. AID 1009. Bead-based flow cytometry, Bim peptide-Mcl-1 binding. Q07820; in the data active = inhibition above about 40%;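 also: 0% = no compound tracer wells and 100% = peptide blocker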
MCL1 BIM primary – MCL1-BIM-BH3 interaction inhibition (human); AID 2057; inhibition, % at 10.9 µM; Q07820; hit rate 0.68% among 320,000; GST-MCL1 / FITC-Bim-BH3 fluorescence polarization;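 active = inhibition above the mean inhibition of all tested compounds plus 3 SD, set per campaign, cut at about 40% in these data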;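 also: 0% = DMSO wells and 100% = unlabeled Bim-BH3 peptide control; higher means more loss of mP so more displacement of Bim peptide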
Bcl-xL primary – inhibitors of human Bcl-xL; Q07817; GST-Bcl-xL / FITC-Bim BH3 peptide fluorescence polarization; inhibition, % at 10.9 µM; hit rate 0.7% among 320,000; AID 2129;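 active = inhibition above the mean of all tested compounds plus 3 SD, cutoff set per campaign, cut at about 30% in these data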;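 also: 0% = DMSO wells and 100% = unlabeled Bim-BH3 peptide competitor; inhibitors lower millipolarization by displacing the labeled peptide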
Mcl1 Noxa PPI – disrupts binding of human Mcl-1 to Noxa peptide. Q07820. TR-FRET Mcl-1/Noxa peptide binding, 2 h. inhibition, % at 21.7 µM. hit rate 1.5% among 220,000. AID 1022;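 active = compounds that cut the protein-peptide binding signal by more than 50% relative to plate controls in a single-dose test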;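 also: His-tagged Mcl-1 with rhodamine Noxa BH3 peptide and terbium anti-His antibody; 0% = Mcl-1 plus Noxa peptide wells and 100% = peptide-only wells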
The depositor's hits bear a star; . = not tested or not shown.

SMILES | GLD-1 RNA inh | Mcl1-Bid inh | Bim-Mcl-1 | MCL1 BIM primary | Bcl-xL primary | Mcl1 Noxa PPI
c1ccc2[nH]c(CN3CCOCC3)nc2c1 | 2 | 98* | 0 | 0 | 2 | 12
C=C(C)C(=O)Nc1cccc(C2=NOC3(C2)C[C@@H](C(N)=O)N(C(=O)c2ccc(Cl)cc2)C3)c1 (some centres undefined) | 1 | -98 | . | 14 | 4 | 75*
CSC1=NSC2=NC(=O)/C(=C\c3coc4ccccc4c3=O)C(=N)N12 | -91 | -32 | -3 | -39 | -17 | -31
Cc1cccc(-c2n[nH]c(=S)n2/N=C/c2ccc(C)s2)c1 | 5 | -33 | 4 | -16 | -25 | 69*
CSc1ncccc1C(=O)NCCc1ccc(S(N)(=O)=O)cc1 | 6 | . | . | -1 | 0 | .
Cc1sc(NC(=O)c2ccccc2)c(C(=O)N2CCN(C)CC2)c1C | 2 | 86* | 0 | -3 | 0 | 38
COc1ccccc1CNC(=O)CC(NS(=O)(=O)c1ccc(C)cc1)c1ccco1 (centres undefined) | 6 | 92* | 0 | 7 | 6 | 19
Cc1c2cnn(CC(=O)Nc3c(F)c(F)cc(F)c3F)c(=O)c2c(C)n1Cc1ccc(F)cc1 | -2 | -16 | -2 | 7 | 6 | 62*
Cc1ccccc1N1CCN(C(=O)C2CCC(=O)N(C3CCCC3)C2)CC1 (centres undefined) | -1 | . | . | 0 | 1 | .
COc1ccc(C(=O)NNC(=O)CN2CCC(n3nnc4cc(C(F)(F)F)ccc43)CC2)cc1 | 2 | 0 | -2 | 5 | 4 | 52*
COc1ccc(S(=O)(=O)N(C)CC(=O)NCc2ccco2)cc1Cl | 4 | . | . | -5 | 0 | .
C[C@@H]1CN([C@H](C)CO)C(=O)c2cc(NS(=O)(=O)c3ccc(F)cc3)ccc2O[C@@H]1CN(C)Cc1ccc(Cl)c(Cl)c1 | 1 | . | . | . | . | .
Cc1ccccc1NS(=O)(=O)c1ccc(C(=O)N2CCN(S(=O)(=O)c3ccccc3)CC2)cc1 | -2 | . | . | 3 | 5 | .
CCNc1sc(C(=O)c2cccs2)c(N)c1-c1nc2ccccc2s1 | 29 | -47 | 4 | 15 | 20 | 55*
COc1ccc(C(=O)Oc2c(CN3CCOCC3)cc(Cl)c3cccnc23)cc1 | 1 | 54* | -1 | 4 | 5 | 27
Cc1cc2ccccc2n2c(SCC(=O)NCc3cccs3)nnc12 | 4 | 7 | 5 | 8 | 7 | 67*
Nc1cc(S(=O)(=O)N2CCOCC2)ccc1N1CCCCC1 | 3 | . | . | . | . | .
Cc1ccc(CNC(=O)c2ccc(S(=O)(=O)N(C)C)cc2)n1C | -4 | . | . | 8 | 7 | .
COc1ccc(NC2CCCN(C(=O)C3(C)CCCCC3)C2)cc1OC (centres undefined) | 0 | . | . | 6 | 10 | .
Oc1ccccc1Nc1nc(NCc2ccco2)c2ccccc2n1 | 5 | -47 | . | -7 | -4 | 60*
CC1=C/C(=C(/c2ccc(O)c(C)c2)c2ccccc2S(=O)(=O)O)C=CC1=O | 6 | . | . | 6 | 12 | .
Cc1ccc2[nH]c(=O)c(C(c3nnnn3CC3CCCO3)N3CCCc4ccccc43)cc2c1 (centres undefined) | 12 | -15 | 4 | 28 | 42* | -3
CC(=O)Nc1ccc(-n2cc(-c3ccccc3)[nH]c2=S)cc1 | 8 | -31 | -7 | 6 | 8 | 53*
O=C(CN1CCN(S(=O)(=O)c2cc(C(F)(F)F)ccc2Cl)CC1)N1CCc2ccccc2C1 | 4 | . | . | -5 | -1 | .
Oc1ccc(Br)cc1-c1cc(-c2ccco2)[nH]n1 | 0 | 2 | -3 | -10 | -4 | 64*
SMILES | GLD-1 RNA inh | Mcl1-Bid inh | Bim-Mcl-1 | MCL1 BIM primary | Bcl-xL primary | Mcl1 Noxa PPI
CC1(C)CC(=O)C2=C(C1)NC(=S)C(C#N)C21CCCCC1 (centres undefined) | 2 | -126 | . | 0 | 17 | 7
N#Cc1cc(-c2ccccc2)nn1-c1ccccc1 | -2 | 27 | 5 | 43* | 45* | 97*
CCCNC(=O)C1CCN(c2cc(-c3ccccc3)nc3ncnn23)CC1 | -4 | -4 | 0 | 4 | 2 | 69*
CN1N=C(C(=O)N2CCCC(C(=O)c3cccc(C(F)(F)F)c3)C2)CCC1=O (centres undefined) | -2 | -19 | 48* | 0 | -1 | 16
C#CCOCCOCCOCCNc1nc(N2CCN(C(=O)[C@H](Cc3cc4ccccc4[nH]3)n3cc([C@@H](N)CC(C)C)nn3)CC2)nc(N2CCN(C(=O)[C@H](Cc3cc4ccccc4[nH]3)n3cc([C@@H](N)CC(C)C)nn3)CC2)n1 | -9 | 75* | 0 | -8 | 5 | 54*
COc1ccc(C)cc1S(=O)(=O)N(C)CC(=O)NCc1ccco1 | 5 | 94* | 1 | 8 | 10 | 12
COc1ccc(C(=O)C[n+]2ccc(-c3nnc4n3CCCCC4)cc2)cc1 | 1 | -46 | . | 13 | 3 | 76*

Bioassay records: PubChem, several laboratories
